Laboratory results published in PubChem BioAssay (NCATS).
“And” between values parts separate entries of the source, which are not always exact repeats. Equal entries are not always repeated. Records with an inconclusive call do not appear. Values without a mark were called inactive. The source made the active and inactive calls. Calls follow the shape of the dose curve; as a rule, active = well fitted curve in the direction sought with a large enough effect; inconclusive = small, poorly fitted or top-dose-only effect, or another doubt; inactive = no such curve, though single readings can be large; an effect the other way counts as inactive or inconclusive.

Assays:
[1] = Viability qHTS for spleen associated tyrosine kinase inhibitor (SYKi) naive MV4-11 cells (AID 1963823); also: nearly all actives have a fitted effect of over 40% in size; also: potency is read from the fitted curve at half-maximal effect
How it was run: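 Cells: MV4-11, SYK inhibitor naive, 500 per well. Treatment: library compounds, 72 hr, 37 C, 5% CO2. Read-out: CellTiter-Glo luminescence after 10 min RT.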

[2] = Viability qHTS for spleen associated tyrosine kinase inhibitor (SYKi) drug resistant MV4-11 cells (AID 1963824); also: nearly all actives have a fitted effect of over 35% in size; also: potency is read from the fitted curve at half-maximal effect
How it was run: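 SYK inhibitor-resistant MV4-11 AML cells, 500 per well, added to predispensed compounds and incubated 72 hr at 37 C, 5% CO2. Viability measured by CellTiter-Glo luminescence after 10 min at room temperature.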

[3] = Cellular viability qHTS for adrenocortical cancer (ACC) cell line SW-13 (AID 1963989); conditions: SW-13 ACC cells viability, CellTiter-Glo, 48 h; activity (max response): active compounds read low; also: nearly all actives have a fitted effect of over 65% in size; also: potency is read from the fitted curve at half-maximal effect;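 as to activity (max response): cells grown in serum-free medium with ITS supplement; % is scaled to controls: 0 for no effect and ±100 for the full control effect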
How it was run: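 Viability was read as CellTiter-Glo luminescence after 48 h compound treatment (up to 46 uM final) of SW-13 cells grown serum-free; titration curves were fit with a four-parameter logistic model to give IC50 and efficacy.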

[4] = Cellular viability qHTS for adrenocortical cancer (ACC) cell line NCI-H295R (AID 1963990);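 also: 0% = DMSO only wells and -100% = full killing with cytotoxic reference compound; nearly all actives have a fitted effect of over 60% in size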
How it was run: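 CellTiter-Glo ATP luminescence, read 48 h after compound addition, measured viability of NCI-H295R adrenocortical cells grown serum-free with ITS. Final concentrations spanned up to 46 uM. Data normalized to DMSO and doxorubicin, fitted for IC50 and maximal response.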

Question: Which results are given for CC(C)(C)c1[nH]cnc1/C=c1\[nH]c(=O)/c(=C/c2ccccc2)[nH]c1=O?
Answer: Potency [1]: 0.0833 µM (active); Potency [2]: 0.0934 µM (active); Potency [3]: 0.0398 µM (active)

Question: Which results are given for Cc1cc(OCCOCC[N+](C)(C)Cc2ccccc2)ccc1C(C)(C)CC(C)(C)C?
Answer: Potency [1]: 3.35 µM (active); Potency [2]: 2.66 µM (active); Potency [3]: 5.8 µM (active)

Question: Which results are given for CC(C)C(=O)OCC(=O)[C@@]12O[C@H](C3CCCCC3)O[C@@H]1C[C@H]1[C@@H]3CCC4=CC(=O)C=C[C@]4(C)[C@H]3[C@@H](O)C[C@@]12C?
Answer: Potency [1]: 5.9 µM (active); Potency [2]: 2.95 µM (active); activity (max response) [3]: -10.3%

Question: With CCOC(=O)C1=C(C)NC(C)=C(C(=O)OCC)C1c1ccccc1/C=C/C(=O)OC(C)(C)C as the molecule, how does the Potency [1] read?
Answer: 9.44 µM (active)

Question: What about the Potency [2] of the same molecule?
Answer: 4.73 µM (active)

Question: And the Potency [3]?
Answer: 16.4 µM (active)

Question: Which Potency [1] does the source give for COc1cc(OC)c2c(=O)[nH]c(-c3cc(C)c(OCCO)c(C)c3)nc2c1 here?
Answer: 14.6 µM (active)

Question: And the Potency [2]?
Answer: 13 µM (active) and 9.34 µM (active)

Question: What about the activity (max response) [3] of the same molecule?
Answer: -6.15%

Question: Which Potency [1] does the source give for COc1cc(C(N)=O)ccc1NC(=O)[C@@H]1N[C@@H](CC(C)(C)C)[C@@]2(C(=O)Nc3cc(Cl)ccc32)[C@H]1c1cccc(Cl)c1F here?
Answer: 5.9 µM (active)

Question: And the Potency [2]?
Answer: 4.68 µM (active)

Question: What about the Potency [3] of the same molecule?
Answer: 15.8 µM (active)

Question: For CC(C)(C)c1ccc(O)c(O)c1, which Potency [1] is on record?
Answer: 9.69 µM (active)

Question: What about the Potency [2] of the same molecule?
Answer: 6.11 µM (active)

Question: What about the Potency [3] of the same molecule?
Answer: 10 µM (active)

Question: Which results are given for CN1CCC(Nc2ncc3ncnc(Nc4ccc(F)c(Cl)c4)c3n2)CC1?
Answer: Potency [1]: 9.44 µM (active) and 9.2 µM (active); Potency [2]: 18.8 µM (active) and 11.6 µM (active); Potency [3]: 18.4 µM (active)

Question: Which Potency [1] does the source give for Cc1cc(O)c(-c2ccc([C@@H](C)CN(C)C)cc2)c2c1[nH]c(=O)c1sccc12 here?
Answer: 0.0184 µM (active)

Question: What about the Potency [2] of the same molecule?
Answer: 0.0092 µM (active)

Question: What about the Potency [3] of the same molecule?
Answer: 0.0891 µM (active)

Question: What does the source list for c1ccc2sc(SSc3nc4ccccc4s3)nc2c1?
Answer: Potency [1]: inactive; Potency [2]: inactive; activity (max response) [3]: -16.2%

Question: For C[C@]12CCC3=C4CCC(=O)C=C4CC[C@H]3[C@@H]1CC[C@@]2(O)CC#N, which Potency [1] is on record?
Answer: inactive

Question: And the Potency [2]?
Answer: inactive

Question: And the activity (max response) [3]?
Answer: 0.0754%

Question: With CC(C)(NS(=O)(=O)c1ccc2c(Cl)cnc(N=C(N)N)c2c1)C(=O)O as the molecule, how does the Potency [1] read?
Answer: inactive

Question: What about the Potency [2] of the same molecule?
Answer: inactive

Question: What about the activity (max response) [3] of the same molecule?
Answer: 5.36%

Question: With Cc1nc(NC(=O)N2CCC[C@H]2C(N)=O)sc1-c1csc(C(C)(C)C)n1 as the molecule, how does the Potency [1] read?
Answer: 7.42 µM (active)

Question: What about the Potency [2] of the same molecule?
Answer: 7.42 µM (active)

Question: What about the activity (max response) [3] of the same molecule?
Answer: -23.3%

Question: For Cc1c(-c2cnccn2)ssc1=S, which Potency [1] is on record?
Answer: 4.17 µM (active)

Question: What about the Potency [2] of the same molecule?
Answer: 4.68 µM (active)

Question: And the activity (max response) [3]?
Answer: -8.54%

Question: Which results are given for CCc1cc(/C(C)=N/OCc2ccc(C3CCCCC3)c(C(F)(F)F)c2)ccc1CN1CC(C(=O)O)C1?
Answer: Potency [1]: 18.6 µM (active); Potency [2]: 14.8 µM (active); activity (max response) [3]: -17.6%

Question: Which Potency [1] does the source give for COc1c(C)c2c(c(O)c1C/C=C(\C)CCC(=O)O)C(=O)OC2 here?
Answer: 750 nM (active) and 1.32 µM (active)

Question: What about the Potency [2] of the same molecule?
Answer: 473 nM (active) and 934 nM (active)

Question: What about the activity (max response) [3] of the same molecule?
Answer: -49%

Question: For CC(C)(C)c1nnc(NS(=O)(=O)c2ccc(N)cc2)s1, which Potency [1] is on record?
Answer: inactive

Question: And the Potency [2]?
Answer: inactive

Question: And the activity (max response) [3]?
Answer: -5.75%

Question: With CCN[C@H]1CN(CCCOC)S(=O)(=O)c2sc(S(N)(=O)=O)cc21 as the molecule, how does the Potency [1] read?
Answer: inactive

Question: And the Potency [2]?
Answer: inactive

Question: What about the activity (max response) [3] of the same molecule?
Answer: 7.66%

Question: For C[C@H](NC(=O)c1c(N)nn2cccnc12)c1cc2cccc(C#Cc3cnn(C)c3)c2c(=O)n1-c1ccccc1, which Potency [1] is on record?
Answer: 7.23 µM (active)

Question: What about the Potency [2] of the same molecule?
Answer: 7.23 µM (active)

Question: And the activity (max response) [3]?
Answer: -17.5%

Question: For O=C(O)[C@@H]1[C@H]2C[C@H]3c4[nH]c5ccccc5c4CCN3C[C@@H]2CC[C@@H]1O, which Potency [1] is on record?
Answer: 2.66 µM (active)

Question: And the Potency [2]?
Answer: 5.96 µM (active)

Question: And the activity (max response) [3]?
Answer: 3.73%

Question: For CC(C)C[C@H](CO)Nc1nc(S[C@@H](C)c2ccccc2)nc2nc(N)sc12, which Potency [1] is on record?
Answer: 14.6 µM (active)

Question: What about the Potency [2] of the same molecule?
Answer: 6.61 µM (active)

Question: What about the Potency [3] of the same molecule?
Answer: 31.6 µM (active)

Question: With CC(=O)/C=C/C=C1/C2CCC(C2)C1(C)C (stereo not given) as the molecule, how does the Potency [1] read?
Answer: inactive

Question: What about the Potency [2] of the same molecule?
Answer: inactive

Question: And the activity (max response) [3]?
Answer: 6.09%

Question: Which results are given for CC[C@@]1(O)C(=O)OCc2c1cc1n(c2=O)Cc2c-1nc1ccccc1c2/C=N/OC(C)(C)C?
Answer: Potency [1]: 0.0084 µM (active); Potency [2]: 0.006 µM (active); Potency [3]: 0.013 µM (active)

Question: Which Potency [1] does the source give for CCCCCOc1ccccc1/C(=C\SC)n1ccnc1 here?
Answer: 11.9 µM (active)

Question: What about the Potency [2] of the same molecule?
Answer: 18.8 µM (active)

Question: And the Potency [3]?
Answer: 23.1 µM (active)

Question: Which Potency [1] does the source give for CCN(C(=O)c1ccccc1OC)c1cc2c(cc1N1CCNC[C@H]1C)n(C)c(=O)n2C here?
Answer: inactive

Question: What about the Potency [2] of the same molecule?
Answer: inactive

Question: What about the activity (max response) [3] of the same molecule?
Answer: 1.48%

Question: And the Potency [4]?
Answer: inactive

Question: What does the source list for O=C(CCCCCCNC(=O)c1cnc(N(c2ccccc2)c2ccccc2Cl)nc1)NO?
Answer: Potency [1]: 3.32 µM (active); Potency [2]: 2.63 µM (active); Potency [3]: 14.1 µM (active)

Question: What does the source list for CC(C)(Oc1ccc(CCNC(=O)c2ccc(Cl)cc2)cc1)C(=O)O?
Answer: Potency [1]: inactive; Potency [2]: inactive; activity (max response) [3]: -0.538%

Question: With CO[C@@H]1[C@@H](OC)[C@H](C)[C@@](O)(CC(=O)O)O[C@H]1[C@H](C)[C@H]1O[C@@]2(CC[C@@](C)([C@H]3CC[C@@](C)([C@@H]4O[C@@H]([C@H]5O[C@](C)(O)[C@H](C)C[C@@H]5C)C[C@@H]4OC4C[C@H](OC)[C@@H](OC)[C@H](C)O4)O3)O2)C[C@H](O)[C@H]1C (stereo not given in full) as the molecule, how does the Potency [1] read?
Answer: 0.376 µM (active)

Question: What about the Potency [2] of the same molecule?
Answer: 0.596 µM (active)

Question: What about the Potency [3] of the same molecule?
Answer: 1.46 µM (active)
